# Assay results reported in ChEMBL document CHEMBL1961873, “Compounds: GSK PKIS; Assays: Nanosyn kinase panel” (2012).
# Tests used:
# [1] = target: 5'-AMP-activated protein kinase catalytic subunit alpha-2 (Homo sapiens) (UniProt P54646); details: at 1 µM
# [2] = target: T1, NUAK family SNF1-like kinase 1 (Homo sapiens) (UniProt O60285); details: at 0.1 µM
# T1 sequence (whole entry): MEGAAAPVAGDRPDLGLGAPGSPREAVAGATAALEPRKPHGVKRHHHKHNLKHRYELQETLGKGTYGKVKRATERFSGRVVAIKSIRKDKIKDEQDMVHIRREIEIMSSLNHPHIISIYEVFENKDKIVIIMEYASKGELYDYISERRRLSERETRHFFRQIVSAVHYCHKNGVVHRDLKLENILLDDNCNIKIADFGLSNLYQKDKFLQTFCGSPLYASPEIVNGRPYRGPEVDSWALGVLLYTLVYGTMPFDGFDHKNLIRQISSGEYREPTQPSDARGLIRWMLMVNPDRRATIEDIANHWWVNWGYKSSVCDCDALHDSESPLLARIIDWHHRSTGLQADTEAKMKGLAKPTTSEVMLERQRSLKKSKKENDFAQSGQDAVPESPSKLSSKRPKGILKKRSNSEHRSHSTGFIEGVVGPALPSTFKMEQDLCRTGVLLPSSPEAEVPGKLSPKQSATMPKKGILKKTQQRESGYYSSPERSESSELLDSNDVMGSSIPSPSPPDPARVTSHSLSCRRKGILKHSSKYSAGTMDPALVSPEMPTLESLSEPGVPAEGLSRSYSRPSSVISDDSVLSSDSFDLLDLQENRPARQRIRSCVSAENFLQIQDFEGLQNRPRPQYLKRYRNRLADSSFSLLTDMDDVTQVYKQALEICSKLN
# [3] = target: T1, NUAK family SNF1-like kinase 1 (Homo sapiens); details: at 1 µM
# [4] = target: T2, Serine/threonine-protein kinase BRSK1 (Homo sapiens) (UniProt Q8TDC3); details: at 0.1 µM
# T2 sequence (whole entry): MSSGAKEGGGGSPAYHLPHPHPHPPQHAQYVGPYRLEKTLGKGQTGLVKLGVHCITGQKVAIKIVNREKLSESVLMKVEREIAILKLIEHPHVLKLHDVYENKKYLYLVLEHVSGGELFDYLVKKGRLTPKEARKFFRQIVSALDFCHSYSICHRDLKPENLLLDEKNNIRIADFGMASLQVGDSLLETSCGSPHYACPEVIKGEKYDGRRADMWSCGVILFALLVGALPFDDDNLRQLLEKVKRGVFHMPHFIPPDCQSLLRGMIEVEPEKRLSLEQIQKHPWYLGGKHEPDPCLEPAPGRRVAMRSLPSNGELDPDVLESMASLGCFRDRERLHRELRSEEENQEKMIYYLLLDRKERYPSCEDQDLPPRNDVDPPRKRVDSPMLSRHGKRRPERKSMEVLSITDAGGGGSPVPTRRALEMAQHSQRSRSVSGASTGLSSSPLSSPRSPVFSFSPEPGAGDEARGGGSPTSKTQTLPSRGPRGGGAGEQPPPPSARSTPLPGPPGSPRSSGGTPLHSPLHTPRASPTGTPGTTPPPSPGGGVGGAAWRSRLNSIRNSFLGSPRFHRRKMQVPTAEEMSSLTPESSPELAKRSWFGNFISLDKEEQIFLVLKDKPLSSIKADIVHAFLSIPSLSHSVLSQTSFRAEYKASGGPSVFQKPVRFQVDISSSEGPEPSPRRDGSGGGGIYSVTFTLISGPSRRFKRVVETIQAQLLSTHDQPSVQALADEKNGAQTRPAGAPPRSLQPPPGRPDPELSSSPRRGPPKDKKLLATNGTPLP
# [5] = target: T2, Serine/threonine-protein kinase BRSK1 (Homo sapiens); details: at 1 µM
# [6] = target: T3, Serine/threonine-protein kinase BRSK2 (Homo sapiens) (UniProt Q8IWQ3); details: at 0.1 µM
# T3 sequence (whole entry): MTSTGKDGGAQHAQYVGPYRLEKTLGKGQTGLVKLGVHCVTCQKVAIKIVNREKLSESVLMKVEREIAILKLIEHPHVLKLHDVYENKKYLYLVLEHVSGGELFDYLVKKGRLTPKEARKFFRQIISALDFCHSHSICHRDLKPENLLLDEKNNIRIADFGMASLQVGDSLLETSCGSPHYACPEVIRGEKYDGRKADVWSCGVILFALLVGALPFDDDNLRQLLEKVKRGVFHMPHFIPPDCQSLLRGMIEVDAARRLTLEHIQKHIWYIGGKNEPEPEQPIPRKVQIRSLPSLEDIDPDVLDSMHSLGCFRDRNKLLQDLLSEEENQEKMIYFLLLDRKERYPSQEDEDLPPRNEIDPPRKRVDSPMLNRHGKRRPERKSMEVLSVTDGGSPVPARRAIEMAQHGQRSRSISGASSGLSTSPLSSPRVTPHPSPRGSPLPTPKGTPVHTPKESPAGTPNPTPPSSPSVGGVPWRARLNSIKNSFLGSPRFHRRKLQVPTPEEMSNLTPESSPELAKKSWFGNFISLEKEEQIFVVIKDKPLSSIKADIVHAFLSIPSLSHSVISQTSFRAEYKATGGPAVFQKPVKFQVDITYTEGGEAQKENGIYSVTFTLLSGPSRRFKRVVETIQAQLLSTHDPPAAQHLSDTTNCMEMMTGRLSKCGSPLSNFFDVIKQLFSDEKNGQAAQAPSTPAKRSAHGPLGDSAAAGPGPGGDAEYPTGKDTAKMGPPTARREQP
# [7] = target: T3, Serine/threonine-protein kinase BRSK2 (Homo sapiens); details: at 1 µM
# [8] = target: Calcium/calmodulin-dependent protein kinase type 1D (Homo sapiens) (UniProt Q8IU85); details: at 0.1 µM
# [9] = target: Calcium/calmodulin-dependent protein kinase type 1D (Homo sapiens) (UniProt Q8IU85); details: at 1 µM
# [10] = target: Calcium/calmodulin-dependent protein kinase type II subunit alpha (Homo sapiens) (UniProt Q9UQM7); details: at 0.1 µM
# [11] = target: Calcium/calmodulin-dependent protein kinase type II subunit alpha (Homo sapiens) (UniProt Q9UQM7); details: at 1 µM
# [12] = target: Calcium/calmodulin-dependent protein kinase type II subunit delta (Homo sapiens) (UniProt Q13557); details: at 0.1 µM
# [13] = target: Calcium/calmodulin-dependent protein kinase type II subunit delta (Homo sapiens) (UniProt Q13557); details: at 1 µM
# [14] = target: T4, Calcium/calmodulin-dependent protein kinase type IV (Homo sapiens) (UniProt Q16566); details: at 0.1 µM
# T4 sequence (whole entry): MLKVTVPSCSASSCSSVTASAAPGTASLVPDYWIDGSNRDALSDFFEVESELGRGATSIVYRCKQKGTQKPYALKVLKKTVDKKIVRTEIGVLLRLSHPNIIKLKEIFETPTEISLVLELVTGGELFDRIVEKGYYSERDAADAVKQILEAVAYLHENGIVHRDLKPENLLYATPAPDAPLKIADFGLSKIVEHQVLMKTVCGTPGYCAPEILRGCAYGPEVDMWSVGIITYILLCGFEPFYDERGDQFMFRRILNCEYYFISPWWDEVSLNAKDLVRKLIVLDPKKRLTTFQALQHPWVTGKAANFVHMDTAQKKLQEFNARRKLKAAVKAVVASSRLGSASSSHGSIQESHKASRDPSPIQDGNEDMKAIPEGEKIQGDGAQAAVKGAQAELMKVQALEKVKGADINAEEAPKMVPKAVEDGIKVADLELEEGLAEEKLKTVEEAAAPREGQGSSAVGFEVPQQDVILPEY
# [15] = target: T4, Calcium/calmodulin-dependent protein kinase type IV (Homo sapiens); details: at 1 µM
# [16] = target: T5, Serine/threonine-protein kinase Chk1 (Homo sapiens) (UniProt O14757); details: at 0.1 µM
# T5 sequence (whole entry): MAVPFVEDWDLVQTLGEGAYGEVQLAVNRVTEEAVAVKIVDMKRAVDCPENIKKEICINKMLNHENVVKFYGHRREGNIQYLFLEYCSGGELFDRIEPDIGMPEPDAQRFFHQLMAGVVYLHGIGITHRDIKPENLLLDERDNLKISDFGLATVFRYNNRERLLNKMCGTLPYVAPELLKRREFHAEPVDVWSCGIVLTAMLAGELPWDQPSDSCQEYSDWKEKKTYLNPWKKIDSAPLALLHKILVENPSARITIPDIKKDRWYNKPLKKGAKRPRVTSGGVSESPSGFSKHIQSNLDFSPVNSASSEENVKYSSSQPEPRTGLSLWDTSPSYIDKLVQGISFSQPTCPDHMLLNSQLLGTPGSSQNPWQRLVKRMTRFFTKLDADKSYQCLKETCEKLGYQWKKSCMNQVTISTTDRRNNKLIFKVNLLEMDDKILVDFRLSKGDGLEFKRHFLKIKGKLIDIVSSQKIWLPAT
# [17] = target: T5, Serine/threonine-protein kinase Chk1 (Homo sapiens); details: at 1 µM
# [18] = target: Serine/threonine-protein kinase Chk2 (Homo sapiens) (UniProt O96017); details: at 0.1 µM
# [19] = target: Serine/threonine-protein kinase Chk2 (Homo sapiens) (UniProt O96017); details: at 1 µM
# [20] = target: Death-associated protein kinase 1 (Homo sapiens) (UniProt P53355); details: at 0.1 µM;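 note: reported figure is the mean inhibition of DAPK1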
# Sequence of Death-associated protein kinase 1 (Homo sapiens) (P53355 whole entry, looked up): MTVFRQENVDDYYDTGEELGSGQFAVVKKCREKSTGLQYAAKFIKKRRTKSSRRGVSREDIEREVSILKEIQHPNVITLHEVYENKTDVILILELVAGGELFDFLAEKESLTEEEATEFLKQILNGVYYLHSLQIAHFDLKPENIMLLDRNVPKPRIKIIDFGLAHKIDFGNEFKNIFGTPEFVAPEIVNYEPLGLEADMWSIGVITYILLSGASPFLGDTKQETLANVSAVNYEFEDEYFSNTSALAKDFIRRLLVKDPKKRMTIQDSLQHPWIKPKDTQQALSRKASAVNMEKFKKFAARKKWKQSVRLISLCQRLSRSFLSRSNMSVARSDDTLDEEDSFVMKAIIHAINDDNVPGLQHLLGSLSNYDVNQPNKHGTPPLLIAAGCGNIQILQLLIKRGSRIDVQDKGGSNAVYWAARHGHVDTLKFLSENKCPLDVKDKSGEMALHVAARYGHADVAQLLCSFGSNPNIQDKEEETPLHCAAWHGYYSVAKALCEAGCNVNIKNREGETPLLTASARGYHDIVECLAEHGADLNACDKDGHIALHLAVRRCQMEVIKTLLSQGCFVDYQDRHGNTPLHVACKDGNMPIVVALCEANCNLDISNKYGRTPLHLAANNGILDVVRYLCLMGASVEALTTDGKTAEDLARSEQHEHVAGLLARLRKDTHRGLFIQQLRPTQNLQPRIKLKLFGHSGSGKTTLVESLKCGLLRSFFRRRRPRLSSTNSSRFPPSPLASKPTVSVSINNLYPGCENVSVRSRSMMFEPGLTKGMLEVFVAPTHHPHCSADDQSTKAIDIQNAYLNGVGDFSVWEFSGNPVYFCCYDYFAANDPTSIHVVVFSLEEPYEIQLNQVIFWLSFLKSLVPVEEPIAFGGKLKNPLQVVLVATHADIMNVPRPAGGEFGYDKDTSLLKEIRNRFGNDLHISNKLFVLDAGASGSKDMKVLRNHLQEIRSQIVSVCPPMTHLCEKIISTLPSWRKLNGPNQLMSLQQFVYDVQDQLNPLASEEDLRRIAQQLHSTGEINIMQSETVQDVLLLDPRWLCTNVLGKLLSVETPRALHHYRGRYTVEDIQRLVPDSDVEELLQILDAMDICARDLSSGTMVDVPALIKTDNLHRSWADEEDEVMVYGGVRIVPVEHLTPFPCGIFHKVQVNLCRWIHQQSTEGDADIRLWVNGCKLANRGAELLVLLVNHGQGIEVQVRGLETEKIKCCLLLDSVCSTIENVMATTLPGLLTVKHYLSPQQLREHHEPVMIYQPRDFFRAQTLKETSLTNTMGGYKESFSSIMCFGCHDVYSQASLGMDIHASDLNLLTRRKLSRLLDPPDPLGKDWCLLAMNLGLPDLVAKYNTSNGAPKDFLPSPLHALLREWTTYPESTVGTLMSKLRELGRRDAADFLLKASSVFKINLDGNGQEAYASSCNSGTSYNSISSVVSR
# Sequence of Calcium/calmodulin-dependent protein kinase type 1D (Homo sapiens) (Q8IU85 whole entry, looked up): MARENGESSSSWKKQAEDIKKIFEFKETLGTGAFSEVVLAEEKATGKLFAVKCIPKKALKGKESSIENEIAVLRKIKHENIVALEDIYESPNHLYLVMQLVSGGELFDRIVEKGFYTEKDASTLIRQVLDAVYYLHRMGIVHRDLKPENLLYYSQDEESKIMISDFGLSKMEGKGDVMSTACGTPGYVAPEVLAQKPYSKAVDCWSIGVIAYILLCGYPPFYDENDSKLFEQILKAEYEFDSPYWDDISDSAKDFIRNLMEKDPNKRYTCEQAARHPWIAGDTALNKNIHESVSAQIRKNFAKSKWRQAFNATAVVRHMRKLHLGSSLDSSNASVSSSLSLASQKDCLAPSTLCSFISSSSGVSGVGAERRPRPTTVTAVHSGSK
# Sequence of Calcium/calmodulin-dependent protein kinase type II subunit alpha (Homo sapiens) (Q9UQM7 whole entry): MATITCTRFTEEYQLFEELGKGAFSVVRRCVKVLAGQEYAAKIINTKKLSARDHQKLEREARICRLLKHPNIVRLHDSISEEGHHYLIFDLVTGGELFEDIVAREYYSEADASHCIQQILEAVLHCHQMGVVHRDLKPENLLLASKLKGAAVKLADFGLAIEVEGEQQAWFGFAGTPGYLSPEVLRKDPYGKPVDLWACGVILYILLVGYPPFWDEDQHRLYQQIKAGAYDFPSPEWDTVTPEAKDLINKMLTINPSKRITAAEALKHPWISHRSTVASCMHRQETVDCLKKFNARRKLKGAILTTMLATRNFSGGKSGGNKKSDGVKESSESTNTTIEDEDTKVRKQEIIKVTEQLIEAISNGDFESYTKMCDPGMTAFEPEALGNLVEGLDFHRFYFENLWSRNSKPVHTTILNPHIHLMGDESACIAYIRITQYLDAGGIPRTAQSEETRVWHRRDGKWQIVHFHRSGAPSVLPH
# Sequence of Serine/threonine-protein kinase Chk2 (Homo sapiens) (O96017 whole entry): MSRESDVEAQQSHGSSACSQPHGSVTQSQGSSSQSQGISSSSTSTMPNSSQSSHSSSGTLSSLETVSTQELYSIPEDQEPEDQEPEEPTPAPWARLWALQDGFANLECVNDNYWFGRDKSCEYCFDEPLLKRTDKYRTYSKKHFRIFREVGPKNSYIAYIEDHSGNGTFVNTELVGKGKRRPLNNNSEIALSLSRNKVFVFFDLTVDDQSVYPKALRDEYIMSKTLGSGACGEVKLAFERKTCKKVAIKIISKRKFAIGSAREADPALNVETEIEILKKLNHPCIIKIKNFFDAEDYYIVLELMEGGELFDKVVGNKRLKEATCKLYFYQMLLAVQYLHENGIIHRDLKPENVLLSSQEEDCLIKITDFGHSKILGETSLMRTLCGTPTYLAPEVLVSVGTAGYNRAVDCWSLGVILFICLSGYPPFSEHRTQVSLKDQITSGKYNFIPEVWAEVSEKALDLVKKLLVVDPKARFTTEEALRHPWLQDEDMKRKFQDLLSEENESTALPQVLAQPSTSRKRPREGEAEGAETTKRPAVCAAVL
# Sequence of 5'-AMP-activated protein kinase catalytic subunit alpha-2 (Homo sapiens) (P54646 whole entry, looked up): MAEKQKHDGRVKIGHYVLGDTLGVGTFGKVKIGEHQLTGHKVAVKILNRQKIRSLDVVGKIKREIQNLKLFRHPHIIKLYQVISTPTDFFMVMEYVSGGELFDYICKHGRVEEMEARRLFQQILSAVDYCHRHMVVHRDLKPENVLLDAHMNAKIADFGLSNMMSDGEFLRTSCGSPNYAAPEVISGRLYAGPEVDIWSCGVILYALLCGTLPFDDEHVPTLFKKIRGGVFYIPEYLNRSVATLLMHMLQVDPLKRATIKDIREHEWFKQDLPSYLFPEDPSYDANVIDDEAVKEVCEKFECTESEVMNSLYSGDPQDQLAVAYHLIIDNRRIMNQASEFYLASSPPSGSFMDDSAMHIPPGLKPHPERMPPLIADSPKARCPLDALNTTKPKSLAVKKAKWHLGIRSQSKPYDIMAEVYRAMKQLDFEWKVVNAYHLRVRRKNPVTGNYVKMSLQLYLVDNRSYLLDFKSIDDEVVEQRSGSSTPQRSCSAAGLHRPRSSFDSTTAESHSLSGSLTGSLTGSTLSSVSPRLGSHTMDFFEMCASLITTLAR
# Sequence of Calcium/calmodulin-dependent protein kinase type II subunit delta (Homo sapiens) (Q13557 whole entry): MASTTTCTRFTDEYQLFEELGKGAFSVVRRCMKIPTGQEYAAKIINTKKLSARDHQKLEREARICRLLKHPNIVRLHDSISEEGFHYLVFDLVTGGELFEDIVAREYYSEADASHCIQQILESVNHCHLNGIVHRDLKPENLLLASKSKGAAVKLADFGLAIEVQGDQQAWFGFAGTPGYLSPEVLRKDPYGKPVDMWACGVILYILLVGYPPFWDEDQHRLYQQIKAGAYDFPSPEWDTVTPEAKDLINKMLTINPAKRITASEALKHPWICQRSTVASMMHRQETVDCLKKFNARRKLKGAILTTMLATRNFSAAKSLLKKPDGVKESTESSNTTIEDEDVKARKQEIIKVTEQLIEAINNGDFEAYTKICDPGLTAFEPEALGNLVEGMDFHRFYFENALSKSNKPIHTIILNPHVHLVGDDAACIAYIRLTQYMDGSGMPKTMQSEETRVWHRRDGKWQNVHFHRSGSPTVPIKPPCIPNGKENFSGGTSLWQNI
SMILES,inhibition [1],inhibition [2],inhibition [3],inhibition [4],inhibition [5],inhibition [6],inhibition [7],inhibition [8],inhibition [9],inhibition [10],inhibition [11],inhibition [12],inhibition [13],inhibition [14],inhibition [15],inhibition [16],inhibition [17],inhibition [18],inhibition [19],inhibition [20]
CCOc1ccc2c(-c3ccnc(Nc4cccc(C(F)(F)F)c4)n3)cnn2n1,2.74%,2.71%,7.44%,1.14%,4.56%,3.01%,2.66%,1%,1.1%,0.19%,-2.29%,2.41%,0.44%,1.94%,-1%,3.49%,3.51%,1.55%,1.92%,3.1%
Clc1ccc(-c2nn3ncccc3c2-c2ccnc(Nc3ccccc3)n2)cc1,2.26%,0.79%,4.21%,0.06%,1.52%,-0.16%,-0.21%,2.4%,1.17%,0.95%,0.86%,1.7%,1.08%,4.89%,-0.99%,-0.54%,-0.93%,0.52%,1.08%,0.42%
[O-][S+]1CCN(Cc2ccc(-c3ccc4ncnc(Nc5ccc(OCc6cccc(F)c6)c(Cl)c5)c4c3)o2)CC1,5.75%,0.9%,3.1%,1.17%,3.09%,3.06%,4.57%,0.83%,1.18%,3.06%,0.16%,2.62%,3.95%,0.28%,2.28%,7.38%,10.6%,1.91%,3.16%,6.57%
Nc1ncc(-c2cccc(S(N)(=O)=O)c2)c2scc(-c3ccc(F)c(Cl)c3)c12,4.34%,0.82%,2.44%,1.61%,5.62%,3.28%,6.56%,1.24%,0.88%,3.36%,0.53%,3.74%,2.95%,1.75%,1.03%,5.24%,2.44%,3.46%,7.7%,5.41%
CCNC(=O)O[C@H]1CN[C@H](C#Cc2cc3ncnc(Nc4ccc(OCc5cccc(F)c5)c(Cl)c4)c3s2)C1,4.45%,1.68%,6.34%,0.67%,2.32%,2.25%,1.26%,1.21%,2.24%,3.45%,3.02%,3.6%,4.34%,2.5%,2.5%,3.99%,2.84%,2.23%,2.55%,3.17%
COc1cccc(-c2c[nH]c3c(N/N=C/c4ccncc4)ncnc23)c1,7.68%,4.85%,38.5%,3.83%,21.4%,4.82%,29.8%,2.11%,4.07%,3.48%,6.66%,3.84%,15.2%,1.55%,4.18%,7.71%,11.3%,5.73%,6.91%,9.18%
